In the supplement of paper PMC6555819:

What was measured:
Assay in all cases: PBM binding z-score (relative to random genomic background probes); higher = stronger binding; sequences stand for … in GC…GCGATTGACAGCGTAGAATGAAGG
[1] = test system: PPARg:RXRa IVT, anti-PPARg (NR concentration 270 nM, RXRa partner concentration 90 nM)
In short: (§1)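 Regression normalization was applied to scanned fluorescence from custom Agilent 4×180K protein-binding microarrays. Before scanning, arrays were incubated 1 h with ligand-free nuclear receptor dimers, and binding was detected with antibodies against each partner (one per run). Binding z-scores use the random background probes as reference.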

[2] = test system: PPARg DBDmut:RXRa IVT, anti-PPARg (DBD mutation: PPARg1 K132A/R137A, NR concentration 270 nM, RXRa partner concentration 90 nM)
In short: as §1

[3] = test system: PPARg DBDmut IVT, anti-PPARg (DBD mutation: PPARg1 K132A/R137A, NR concentration 270 nM)
In short: as §1

[4] = test system: PPARg homodimer (NR concentration 180 nM)
In short: as §1

[5] = test system: PXR:RXRa (NR concentration 270 nM, RXRa partner concentration 90 nM)
In short: as §1

[6] = test system: PXR homodimer (NR concentration 270 nM)
In short: as §1

[7] = test system: RARa:RXR (NR concentration 270 nM, RXRa partner concentration 90 nM)
In short: as §1

[8] = test system: RARa homodimer (NR concentration 270 nM)
In short: as §1

[9] = test system: RARb:RXRa (NR concentration 270 nM, RXRa partner concentration 90 nM)
In short: as §1

[10] = test system: RARb homodimer (NR concentration 270 nM)
In short: as §1

Sequence	PBM binding z-score [1]	PBM binding z-score [2]	PBM binding z-score [3]	PBM binding z-score [4]	PBM binding z-score [5]	PBM binding z-score [6]	PBM binding z-score [7]	PBM binding z-score [8]	PBM binding z-score [9]	PBM binding z-score [10]
AGAATGAGGTTACCAAAGGTCAGGGAAACGCTTG	4.54	1.08	0.912	4.43	6.1	1.49	6.53	1.28	4.91	5.13
AATACAGGGTAACTAGGCCAGAGTAGGTACGAAT	4.67	1.24	0.826	0.854	-0.078	0.0219	-0.00374	0.0183	0.804	0.549
CCGAGTTGGTCAAGGTCACACACGCTATAGGTAC	3.09	0.702	0.995	3.6	4.94	5.4	4.96	2.02	4.17	4.42
CGTCAAAGGTCAAGGTAACGTAACAGAAAGCAGC	6.15	3.88	3.1	4.75	5.33	0.602	6.56	2.85	–	5.16
TAGCCTAGGTCATGGGCCAGTGTACCACGCGAAC	3.43	0.332	0.203	1.42	1.6	-0.511	2.86	-0.252	4.01	3.09
TCTTGTAGATCGATAGAGGTTAAGAAAGTGCGCT	0.198	0.295	0.641	0.199	2.67	0.241	1.23	0.262	0.661	0.946
TAGCCTAGGTCATTCAGGGGCCAGCATAGAAAGC	2.78	0.63	0.0516	1.32	2.37	-0.172	3.95	-0.134	3.92	3.42
TAGCCTAAGTCATGCGGGCCAGTATAGTGTCGGC	-0.138	-0.862	-1.37	-0.139	-0.538	-0.831	-0.11	-1.14	-0.165	-0.506
CGTCAAAGGTCAATGCTAGGTCAGTGAAAGCATT	6.13	2.05	0.936	5.64	5.96	1.66	6.85	2.5	–	5.56
TAGCCTAGGTTATGGGCCAGTATACCACGCGAAC	0.996	-0.249	-0.26	0.0998	-0.0911	-0.214	0.27	-0.107	0.734	0.24
ATATGTAGGTTAGCTGGGGTCATTCACACTAGGC	6.11	2.75	2.29	3.1	6.36	4.2	5.41	1.89	2.85	3.87
GATATAGGGTCAGCTAGAGGCCAGAGTATGGAAA	3.12	0.476	0.427	1.99	3.23	0.376	4.57	0.593	4.34	3.75
CCAACTGGGCCAAAAAGGTCATTGATGCCGATAA	3.89	-0.199	-0.68	2.84	4.6	3	4.65	1.31	3.94	4.36
GATACAGGGTCGGCTAGAGGCCAGAGTATGGAAA	-0.134	-0.784	-0.716	0.88	0.712	-0.222	1.39	-0.471	1.56	1.32
CGTCCAAGGACAATGCTAGGTCAGTGAAAGCATT	0.25	-1.55	-0.865	0.328	0.242	0.0712	0.502	-0.127	2.03	2.48
AGAATGAGGTTACCAAAGTTCAGGGAAACGCTTG	4.09	0.616	0.161	1.31	6.02	3.03	3.93	0.38	3.81	3.93
ATCGAAAGGTCGACCAGGTGAGTATACACCGTTT	2.15	0.944	0.642	1.28	2.8	0.258	3.62	0.621	3.98	2.97
AATACAGGGTCACGAGGCCAGAGTAGGTACGAAT	5.74	2.21	2.16	3.03	4.43	0.257	5.27	1.39	5.07	4.14
TAGCCTAGGTCATGCGGGCCAATATAGTGTCGGC	2.94	-0.152	-0.18	0.69	1.64	-0.334	2.13	-0.396	3.67	3.15
GCTGCTAGGTCAACTGATGGCCAGCTAAAGCTCG	4.14	-0.855	-0.449	1.12	1.1	-0.837	1.88	-0.722	4.23	3.32
GGAACGAGGTCAAGTTGATAGCAGAGTTTGATGG	6.52	2.59	0.598	3.81	5.86	2.91	5.81	2.1	–	4.59
TACCCTAGGTCATGGGCCAGTATACCACGCGAAC	3.86	1.09	0.696	2.52	2.07	0.812	3.19	0.836	4.11	3.19
TGTCAACGTTCAAAGGTAACGTAAGTATCCACAC	1.78	0.941	0.758	0.252	0.578	-0.0241	1.36	0.107	1.46	1
AGAATGAGGTTACTAAAGATCAGGGAAACGCTTG	2.84	0.939	0.661	0.271	0.942	0.152	1.21	0.392	1.51	0.777
CGAACAAGGTCATTGACAGGACAGTGAATAGTAA	4.81	1.05	0.903	2.11	4.12	1.79	4.28	1.42	5	3.92
TCTCGGAGGACACTAAAGGTCAGAGCTCGACATC	1.59	-0.114	-0.191	2.43	3.8	0.66	4.14	0.456	3.84	4.7

Sequence	PBM binding z-score [1]	PBM binding z-score [2]	PBM binding z-score [3]	PBM binding z-score [4]	PBM binding z-score [5]	PBM binding z-score [6]	PBM binding z-score [7]	PBM binding z-score [8]	PBM binding z-score [9]	PBM binding z-score [10]
TCTAGTTGGTCTAAGGTCACACACTCGAAATGCG	3.51	1.67	1.64	4.05	4.79	2.22	5.04	2.5	3.76	4.29
ATATGTAGGTTAAGCGTCATTCAGGTTGGTTCGC	7.49	1.71	1.99	1.04	0.685	-0.178	0.705	0.512	1.17	0.88
ACTCGGAGGACAAAGGTCAGGGCTACGCCAGTGA	3.76	0.115	-0.434	4.95	4.18	0.463	5.81	1.53	4.69	4.65
CGTCCAAGGTCAATGCTAGATCAGTGAAAGCATT	3.17	-0.125	0.742	2.99	3.36	0.745	3.86	1.18	4.94	3.73
CCTCGGAGGACAGAAGGTCAAAGCTGTCCGCTTT	0.662	-1.42	-2.33	2.07	3.39	0.288	–	0.206	3.74	4.26
CAAACTAGGTCACGAGAGGTCAAAGTCGAATGAC	9.18	3.71	4.06	5.24	–	3.95	7.58	2.65	5.51	5.6
CCTTAAGGGTCACGAGGTTATAGCACGACGAGCG	5.81	1.74	1.89	4.47	5.46	0.279	6.79	1.6	–	5.02
AGAATGGGGTTATACGTAGATCAGGGAAGAAAGT	2.95	2.51	1.53	1.86	2.56	1.48	–	1.54	1.93	1.67
CTCGAAAGGTCGTGCTCAGATGAGTATACCAAAC	1.25	0.625	1.37	1.3	2.96	0.152	–	0.441	3.79	2.15
CAAACCAGGTCACAGAGGTCAAAGTCCGTGCGTA	7.43	3.56	2.74	5.78	7.23	14.2	–	4.25	5.41	5.56
CGTCAAAGGTCAGAGAGGTCAGTGAATGCCGAGT	5.36	0.83	0.0737	5.81	6.7	12.3	–	5.86	–	6.19
CCTTACGGGTCACGTGGTTATAGCACGACGAGCG	4.93	0.819	-0.242	1.26	–	-0.028	4.4	0.132	4.49	3.47
CCGACGGGGGCAAAGGTTACCATACTCAGTACGA	5.25	2.34	3.31	2.4	5.31	0.704	–	0.677	3.84	3.21
CGAACGAGGTCATCCAGGACAGTGAATACATTGA	6.11	3.53	2.68	4.36	–	9.68	6.05	1.86	5.11	4.1
ATCGAAAGGTCAAGGTGAGTATAGAGAAAGGGAA	5.43	2.02	1.2	4.09	5.13	1.19	5.85	2.51	–	5.32
CAAACTAGGTCAAAAGGTCAAAGTCCGCTTCCCG	8.17	1.83	1.09	7.65	6.71	2.96	–	5.47	–	6.38
TGTCAATGTTCAAAGGTAACGTAAGTATCCACAC	1.8	1.27	0.82	0.516	–	-0.115	0.48	-0.4	1.09	0.732
GCTGCTAGGTCAACTGATGGTCAACTAAAGCTCG	4.19	-0.672	0.0374	2.3	2	-0.565	–	0.323	4.29	3.7
GCTGCGAGGTCAACTGATGGTCAGCTAAAGCTCG	4.26	0.48	-0.29	3.57	5.49	0.673	5.93	0.38	–	4.83
CAAACCAGGTCAAAGGTCAAAGTCGAGCCAACCA	7.43	2.48	1.06	4.04	–	2.11	9.04	3.33	5.8	5.45
ATCGAAAGGTCGACGAGGTGAGTAAACACCGTTT	1.85	0.135	1.17	1.63	3.05	0.324	–	0.378	3.85	2.98
CAAAATAGGTCACAGAGGTCAAAGTCCGTGCGTA	8.25	1.92	1.23	4.67	6.99	10.7	7.81	1.88	–	5.93
CAAAATAGGTCACCGGAAGGTCAAAGTCCGCATG	8.01	1.87	1.44	8.87	6.56	1.96	8.2	4.27	–	5.89
CTCGAAAGGTCATGCTCAGGTGAGTATACCAAAC	4.89	1.38	0.849	3.71	5.91	0.752	6.85	2.27	–	5.14
TATACAGGGTCAAAGGCCAAAGTACGAATGTCGA	5.37	2.17	1.63	4.71	5.05	0.969	–	1.74	4.76	3.7
